18 compounds from PubChem BioAssay (NCATS) can be followed below.

A number with no mark means an inactive call. Active and inactive are the calls of the source. Calls follow the shape of the dose curve; as a rule, active = well fitted activation curve with a large enough effect; inconclusive = small, poorly fitted or top-dose-only effect; inactive = flat fitted curve, though single readings scatter.

The test is described as follows: Cellular Toxicity (caspase-3) HepG2 (AID 654).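 Also: cells exposed to compound for 16 hours before reading.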 Conditions: HepG2 caspase-3 activation, luminescence, 0% = DMSO only, 100% = tamoxifen; series mostly up to 92.2 µM; caspase-3 activation: at the top concentration. A digest of the protocol:
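Cells plated 5 hr at 37 °C, compound added, incubated 16 hr at 37 °C. Caspase-Glo 3/7 reagent followed, 20 min at room temperature, then luminescence read. Activation scored as signal increase; AC50 from Hill fit.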
Take `CCC(C)(C)c1ccc(O)cc1`: the “caspase-3 activation” value was -0.662%.
Regarding `C[C@]12CCC(=O)C=C1CC[C@@H]1[C@@H]2CC[C@]2(C)C(=O)CC[C@@H]12`, the call was inactive.
With `Nc1ccccc1`, the “caspase-3 activation” value is -0.193%.
For the compound `CCOC(=O)CC(SP(=S)(OC)OC)C(=O)OCC` (stereo not drawn), the “caspase-3 activation” value was 0.106%.
The same measure, in the same setting: to `C[C@]1(O)CC[C@H]2[C@@H]3CCC4=CC(=O)CC[C@]4(C)[C@@]3(F)[C@@H](O)C[C@@]21C` belongs -0.556%.
Same read-out and setting: to `COc1cc(OC)c(OC)cc1C=O` belongs 0.709%; to `CC(C)c1cccc(C(C)C)c1O`, -0.841%; to `COC(=O)C(c1ccccc1)C1CCCCN1` (stereo not drawn), -0.681%.
Same read-out and setting: to `Oc1ccc(Cl)cc1` belongs 0.434%; to `CC(C)NC(C)C`, 0.0261%.
Take `NCCc1ccc(O)cc1`: the “caspase-3 activation” value was -0.763%.
As to `O=P1(N(CCCl)CCCl)NCCCO1` (stereo not drawn), the “caspase-3 activation” value was -0.735%.
The same measure, in the same setting: to `COP(=S)(OC)Oc1ccc(SC)c(C)c1` belongs -0.808%.
The same measure, in the same setting: to `CCCC(C)(COC(N)=O)COC(N)=O` belongs -0.349%.
In the case of `Nc1ccccc1C(=O)O`, the “caspase-3 activation” value was -0.395%.
On to `CN1C[C@H](C(=O)N[C@]2(C)O[C@@]3(O)[C@@H]4CCCN4C(=O)[C@H](Cc4ccccc4)N3C2=O)C=C2c3cccc4[nH]cc(c34)C[C@H]21`, for which the “caspase-3 activation” value is 0.57%.
As to `C[C@]12CCC(=O)C=C1CC[C@@H]1[C@@H]2CC[C@@]2(C)[C@H]1CC[C@]2(C)O`, the “caspase-3 activation” value was -1.31%.
The same measure, in the same setting: to `Clc1ccc(C(c2ccc(Cl)cc2)C(Cl)(Cl)Cl)cc1` belongs 0.902%.
